The whole screen tested about 350,000 compounds, of which about 2,300 (0.66%) were called active. Only a selection was taken, and actives are over-represented in it overall. A number with no mark means an inactive call.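 The calls were made as follows: active = mean inhibition of at least 50% after viability correction, with every replicate also passing that limit; inconclusive = mean reaches 50% but only one of two replicates passes; inactive = the rest.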

The test is described as follows: EWS/Fli-driven NR0B1 reporter inhibitors, primary screen, A673 cells, NR0B1 luciferase, luminescence, MLPCN library (AID 651661).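 Also: firefly luciferase signal divided by Alamar Blue viability fluorescence both relative to DMSO.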 The following applies: viability-normalised, at 12.6 µM, active compounds read high.
In the case of `Cc1ccc(C)c(Cn2nnc3c(=O)[nH]c(C(=O)Nc4ccc(F)cc4)nc32)c1`, the inhibition is -4.91%.
The same measure for `CCn1c(/C=N/NC(=O)c2ccc(OC)cc2)nc2ccccc21`: 75.2% (active); for `CC(=O)N(C)C[C@H]1Oc2ncc(C#Cc3ccccn3)cc2C(=O)N([C@H](C)CO)C[C@@H]1C`: 1.56%; for `COc1cccc(-n2c(=S)[nH]c3c(oc4ccccc43)c2=O)c1`: -11.6%.
With `COC(=O)C[C@H]1C=C[C@H](NC(=O)Nc2ccc(C(F)(F)F)cc2)[C@@H](CO)O1` the figure was -13.7%; with `C[C@H](CO)N1C[C@H](C)[C@H](CN(C)C(=O)Nc2ccc3c(c2)OCO3)Oc2cc(C#Cc3ccncc3)ccc2S1(=O)=O`, 22.2%; with `O=C(Nc1ccc(N2CCCCC2)cc1)c1cc(S(=O)(=O)N2CCOCC2)ccc1F`, 0.758%.
With `CCCc1cc(=O)[nH]c(SCC(=O)c2c(N)n(CC(C)C)c(=O)n(C)c2=O)n1` the figure was 61.7% (active); with `O=C(C1CC(=O)N(C2CCCCC2)C1)N1CCN(c2ccccc2)CC1` (configuration not stated), 2.44%.
Consider `C[C@H]1CCCCO[C@@H](CN(C)Cc2ccc(C(F)(F)F)cc2)[C@@H](C)CN([C@@H](C)CO)C(=O)c2cc(NC(=O)Nc3ccccc3)ccc2O1`, for which the inhibition was 19.3%.
`C[C@@H]1CN([C@H](C)CO)C(=O)Cc2cc(NC(=O)Nc3cccc4ccccc34)ccc2O[C@@H]1CN(C)Cc1ccc(C(F)(F)F)cc1`: the inhibition is -4.39%.
On to `CCOC(=O)C(=Cc1ccccc1)C(=O)c1ccccc1`, for which the inhibition was -15.6%.
The same measure for `Cc1ccc(-c2cc(=O)c3ccc(F)cc3[nH]2)cc1`: -5.43%; for `Cc1cc(C)cc(NS(=O)(=O)Cc2ccccc2)c1`: -2.06%; for `C[C@H]1CN([C@@H](C)CO)C(=O)Cc2cc(NC(=O)CCCN(C)C)ccc2O[C@@H]1CN(C)Cc1ccc(-c2ccccc2)cc1`: -8.76%.
As to `COCC(=O)Nc1ccc2c(c1)C(=O)N(C)[C@@H]1CC[C@H](CC(=O)NCCc3ccccc3)O[C@@H]1CO2`, the inhibition is 6.92%.
The same measure for `C[C@H](CO)N1C[C@H](C)[C@@H](CN(C)C(=O)NC2CCCCC2)Oc2c(NC(=O)Nc3ccc(F)cc3)cccc2C1=O`: 4.64%; for `COc1cccc(OC)c1C(=O)NC(=S)Nc1ccc(N2CCOCC2)c(Cl)c1`: -7.45%.
With `C[C@@H]1CN([C@H](C)CO)C(=O)c2cc(NC(=O)Nc3ccc(F)cc3)ccc2O[C@@H](C)CCCCO[C@@H]1CN(C)CC1CCCCC1` the figure was 58.8% (active); with `C[C@@H]1CN([C@H](C)CO)C(=O)c2cc(C#Cc3cccc(F)c3)cnc2O[C@H]1CN(C)Cc1ccccn1`, 6.4%; with `O=C(C[C@@H]1C=C[C@@H](NS(=O)(=O)c2ccccc2)[C@H](CO)O1)N1CCN(c2ccccc2)CC1`, 2.46%.
The same measure for `COCC(=O)Nc1ccc2c(c1)OC[C@@H](C)N(CCc1ccccc1)C[C@H](C)[C@@H](OC)CN(C)C2=O`: 53.4% (active); for `C[C@@H]1CN([C@@H](C)CO)S(=O)(=O)c2ccc(-c3ccc(C(=O)N(C)C)cc3)cc2O[C@@H]1CN(C)C(=O)Cc1ccccn1`: -2.65%; for `C[C@H](CO)N1C[C@H](C)[C@@H](CN(C)C(=O)Nc2ccc(F)cc2)OCCCC[C@H](C)Oc2ccc(NC(=O)c3ccncc3)cc2C1=O`: -7.08%.
In the case of `C[C@H]1CN([C@@H](C)CO)S(=O)(=O)c2ccc(C3=CCCCC3)cc2O[C@@H]1CN(C)Cc1ccccc1`, the inhibition is 23.9%.
Take `C[C@@H]1CN([C@@H](C)CO)C(=O)Cc2cc(NC(=O)CCCCCC(=O)Nc3ccccc3N)ccc2O[C@H]1CN(C)C(=O)Nc1ccc(C(F)(F)F)cc1`: the inhibition was 8.79%.
In the case of `O=C(C1CCCC1)N1CC(=O)N2[C@H](CO)[C@H](c3ccc(Br)cc3)[C@H]2C1`, the inhibition is -4.8%.
With `COc1ccc(-c2cc(NC=O)c3ncc(-c4cccc(C(=O)N(C)C)c4)n3c2)c(OC)c1` the figure was 8.25%; with `CS(=O)(=O)N1CC2(C1)[C@H](c1ccccc1)[C@H](CO)N2Cc1ccc(F)cc1`, -3.95%; with `Clc1cccc(-c2nc(NCC3CCCO3)c3ccccc3n2)c1` (configuration not stated), 15.1%.
For `O=C(C1CC1)N1CC(=O)N2[C@H](CO)[C@@H](c3ccc(-c4ccccc4F)cc3)[C@@H]2C1`, the inhibition is -0.073%.
As for `CO[C@H]1CN(C)C(=O)c2cc(NS(=O)(=O)c3ccccc3)ccc2OC[C@H](C)N(C(=O)NC(C)C)C[C@@H]1C`, the inhibition was -7.63%.
The same measure for `COC(=O)c1ccc(NCc2cc(O)ccc2O)cc1`: 61.8% (active).
Regarding `CCC(=O)N1C[C@H](C)[C@@H](OC)CN(C)C(=O)c2cc(NC(=O)c3cnccn3)ccc2OC[C@@H]1C`, the inhibition was 2.51%.
Turning to `O=C(C[C@H]1C[C@@H]2c3cc(NC(=O)C4CCOCC4)ccc3O[C@@H]2[C@H](CO)O1)NCC1CC1`, the inhibition was 2.22%.
As for `O=C(CCl)N(Cc1cccc([N+](=O)[O-])c1)c1cccc(Cl)c1`, the inhibition is 60% (active).
The same measure for `COc1ccc(/C=C2/SC(=O)N(CCCCCC(=O)Nc3ccccc3C(=O)O)C2=S)cc1`: 55.1% (active).
Take `CCCNC(=O)N1C[C@@H](C)[C@@H](OC)CN(C)C(=O)c2ccc(NC(=O)C3CCC3)cc2OC[C@@H]1C`: the inhibition is -1.5%.
Consider `Cc1nc(N2[C@H](CO)[C@H](c3ccccc3)[C@H]2CNCC2CCCCC2)sc1C`, for which the inhibition is -4.86%.
With `COC(=O)C[C@@H]1CC[C@@H]2[C@H](COc3ccc(NC(=O)c4cccc(F)c4)cc3C(=O)N2C)O1` the figure was 61.7% (active); with `O=C1/C(=C\c2ccc([N+](=O)[O-])cc2)CS(=O)(=O)C/C1=C/c1ccc([N+](=O)[O-])cc1`, 74.9% (active); with `CCS(=O)(=O)N1CCC2(CC1)CN[C@H](CO)c1c2c2ccc(OC)cc2n1C`, 8.2%.
With `CCCNC(=O)N1[C@@H]2Cn3c(ccc(-c4ccc(OC)cc4)c3=O)[C@H]1[C@@H](C(=O)NC1CCC1)[C@@H]2CO` the figure was 0.758%; with `CCCN1C[C@@H](C)[C@H](OC)CN(C)C(=O)c2cc(NC(=O)CC)ccc2OC[C@@H]1C`, -0.843%.
Regarding `C[C@@H]1CN([C@@H](C)CO)C(=O)c2cc(NS(=O)(=O)c3cn(C)cn3)ccc2O[C@@H](C)CCCCO[C@@H]1CN(C)Cc1ccncc1`, the inhibition was 4.01%.
`CN(C)c1ccc2c(c1)[C@@H]1C[C@@H](CC(=O)NCc3ccccn3)O[C@H](CO)[C@@H]1O2`: the inhibition is -4.51%.
With `COCC#Cc1ccc(CC[C@H]2O[C@H]3CC[C@@H](CO)O[C@H]3C[C@H]2NC(=O)Nc2c(C)noc2C)cc1` the figure was -3.3%.
On to `O=C(CCl)Nc1ccc(Sc2ccc(NC(=O)CCl)cc2)cc1`, for which the inhibition was 66.1% (active).
Consider `CN(C)CC(=O)N1[C@@H](C#N)[C@@H](c2ccccc2-c2ccccc2F)[C@@H]1CO`, for which the inhibition is -0.399%.
Regarding `O=C(C[C@H]1C[C@H]2c3cc(NC(=O)c4ccc5c(c4)OCO5)ccc3O[C@H]2[C@@H](CO)O1)NCc1cccc(F)c1`, the inhibition was -0.435%.
`C[C@H]1CCCCO[C@H](CN(C)CC2CCCCC2)[C@@H](C)CN([C@@H](C)CO)C(=O)c2cc(NS(=O)(=O)c3ccc(Cl)cc3)ccc2O1`: the inhibition was 61.5% (active).
On to `Cc1cccc(S(=O)(=O)N2C[C@@H]3[C@H](c4ccccc42)[C@@H](CO)N3C(=O)c2ccccc2)c1`, for which the inhibition was 1.99%.
The same measure for `O=c1cc(-c2ccccc2)[nH]c2cc(F)ccc12`: 54.2% (active); for `COc1ccc(CN(C)C[C@H]2OCCCC[C@H](C)Oc3ccc(NS(C)(=O)=O)cc3C(=O)N([C@H](C)CO)C[C@@H]2C)cc1`: 1.53%.
With `O=C(Nc1ccc(F)cc1)N[C@@H]1CC[C@H](CC(=O)N2CCCCC2)O[C@H]1CO` the figure was 6.37%; with `CC=Cc1ccc2n(c1=O)C[C@@H]1[C@@H](CO)[C@H](C(=O)N(C)C)N(CC3CCOCC3)[C@H]21` (mixture of isomers), -1.84%.
The same measure for `CC(C)NC(=O)N(C)C[C@H]1Oc2ccc(NC(=O)CCCCCC(=O)Nc3ccccc3N)cc2CC(=O)N([C@@H](C)CO)C[C@H]1C`: -5.03%; for `O=C(c1ccc(F)cc1)N1CC(=O)N2[C@H](C1)[C@@H](c1ccc(C#CC3CC3)cc1)[C@@H]2CO`: -6.65%.
Take `COC(=O)C1=C(C)N(Cc2ccc(C(F)(F)F)cc2)C(=NCc2ccc(C(F)(F)F)cc2)NC1c1cccc(Cl)c1` (configuration not stated): the inhibition is 55.4% (active).
On to `COc1ccc(CN(C)C[C@@H]2OCCCC[C@H](C)Oc3ccc(NC(=O)c4ccccc4)cc3C(=O)N([C@H](C)CO)C[C@H]2C)cc1`, for which the inhibition was 4.63%.
With `COc1ccc(NC(=O)C2(C)Cc3c(-c4cccc(NC(C)=O)c4)ccnc3O2)cc1OC` (configuration not stated) the figure was 12.4%.
Take `NC(N)=Nc1nc(-c2ccccc2)c2cc(Cl)ccc2n1`: the inhibition is 63.6% (active).
With `COc1ccc2c3c([nH]c2c1)[C@@H](CO)N(C(=O)CN1CCOCC1)CC31CCN(C)CC1` the figure was -7.25%; with `CCCC(=O)N1CC2(C1)CN(C(=O)COC)[C@@H](CO)c1c2c2ccc(OC)cc2n1C`, 23.9%.
The same measure for `CCOC(=O)c1cccc(NC(=O)CCOc2ccccc2)c1`: -49.3%; for `C[C@H](O)C#Cc1ccc2c(c1)O[C@H](CN(C)C(=O)C1CCCCC1)[C@@H](C)CN([C@H](C)CO)S2(=O)=O`: 2.27%; for `CC(=O)Nc1ccc2nc(NC(=O)CS(=O)(=O)c3ccc(F)cc3)sc2c1`: -3.37%.
With `N#CCSc1nc(-c2ccccc2)nc2ccc(F)cc12` the figure was 19.1%; with `CO[C@@H]1CN(C)C(=O)c2cc(NC(=O)C3CC3)ccc2OC[C@H](C)N(CC2CC2)C[C@H]1C`, -3.56%; with `COC(=O)C1=C(C)N(Cc2ccc(C(F)(F)F)cc2)C(=NCc2ccccc2)NC1c1ccccc1C(F)(F)F` (configuration not stated), 25.1%.
In the case of `O=c1oc2ccccc2cc1-c1cn(-c2ccccc2)c(=S)[nH]1`, the inhibition was 67.6% (active).
With `CC[n+]1cc(C)ccc1/C=C/c1ccc(N(C)C)cc1` the figure was 57.5% (active).
